According to PubChem BioAssay (NCATS):
Records with an inconclusive call do not appear. Unmarked numbers belong to inactive results. Active and inactive are the calls of the source. The call rests on the fitted dose curve; in most records, active means well fitted cell-killing curve with a large enough effect; inconclusive means small, poorly fitted or top-dose-only effect, or effect the other way; inactive means no such curve, though single readings can be large or run the other way.

Test: Viability qHTS for spleen associated tyrosine kinase inhibitor (SYKi) drug resistant MV4-11 cells (AID 1963824); further: nearly all actives have a fitted effect of over 35% in size
Settings: SYKi-resistant MV4-11 viability, CellTiter-Glo, 72 h; series mostly up to 45 µM; viability, % of control: at the top concentration
How it was run: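 SYK inhibitor-resistant MV4-11 AML cells, 500 per well, added to predispensed compounds and incubated 72 hr at 37 C, 5% CO2. Viability measured by CellTiter-Glo luminescence after 10 min at room temperature.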
Potency means the concentration at half of the fitted maximal effect.

| Compound | Potency | viability, % of control [%] |
| --- | --- | --- |
| C[C@H](NC(=O)/C(C#N)=C/c1cccc(Br)n1)c1ccccc1 | 2.95 µM (active) |  |
| CCN(C)S(=O)(=O)Nc1ccc(F)c(C(=O)c2c[nH]c3ncc(-c4cnc(C5CC5)nc4)cc23)c1F | 4.68 µM (active) |  |
| Nc1cccc2c(N)cccc12 | 0.545 µM (active) |  |
| CC(C)(C)C(=O)C(Oc1ccc(Cl)cc1)n1ccnc1 (stereo not given) | 20.6 µM (active) |  |
| C[N+]1(CC2COC(c3ccccc3)(C3CCCCC3)O2)CCCCC1 (stereo not given) | 11.9 µM (active) |  |
| CCCCCCCCCCCCCCCCOP(=O)([O-])OCC[N+](C)(C)C | 21.1 µM (active) |  |
| O=C(Nc1ccc(Oc2ccc(Cl)cc2)c(Cl)c1)c1cc(I)cc(I)c1O |  | 72.6 |
| C#Cc1cccc(Nc2ncnc3cc4c(cc23)OCCOCCOCCO4)c1 | 18.6 µM (active) |  |
| CO/N=C(/C(=O)N[C@@H]1C(=O)N2C(C(=O)OCOC(=O)C(C)(C)C)=C(C)CS[C@H]12)c1csc(N)n1 | 23.7 µM (active) |  |
| COc1ccc2[nH]c(S(=O)Cc3ncc(C)c(OC)c3C)nc2c1 (stereo not given) | 1.64 µM (active) |  |
| COc1ccc2cc(C=O)ccc2c1 |  | 81.2 |
| O=c1cc(-c2ccccc2)oc2ccccc12 | 21.5 µM (active) |  |
| N#Cc1c(N)nc(N)nc1N[C@H](c1nc2c(F)ccc(Cl)c2c(=O)n1-c1cccnc1)C1CC1 | 10.5 µM (active) |  |
| O=C(NOCC(O)CO)c1cc(Br)c(F)c(F)c1Nc1ccc(I)cc1F (stereo not given) | 0.59 µM (active) |  |
| CN(C(=O)CN(CCO)CC(=O)N(C)C(C)(C)Cc1ccccc1)C(C)(C)Cc1ccccc1 | 9.44 µM (active) |  |
| CCCCCCCCCCOCC(O)CN (stereo not given) | 26.6 µM (active) |  |
| CC(C)[C@](O)(c1ccc2cc(OC(F)F)c(OC(F)F)cc2c1)c1cn[nH]n1 | 14.8 µM (active) |  |
| O=C(NOCC(O)CO)c1ccc(F)c(F)c1Nc1ccc(I)cc1F (stereo not given) | 0.148 µM (active) |  |
| C[C@@H]1COCCN1c1cc(-c2ccnn2C)c2ccnc(-c3ccn[nH]3)c2n1 | 0.0934 µM (active) |  |
| NS(=O)(=O)c1ccc(NC(=S)N2CCN(C/C=C/c3ccccc3)CC2)cc1 | 14.8 µM (active) |  |

| Compound | Potency | viability, % of control [%] |
| --- | --- | --- |
| O=C1c2ccccc2CCc2ccccc21 |  | 98.3 |
| CC(=O)Oc1ccc2c(c1)CC[C@@H]1[C@@H]2CC[C@]2(C)[C@@H](O)CC[C@@H]12 | 15 µM (active) |  |
| Cc1cc2cc(Oc3ccnc(Nc4cccc(CS(=O)(=O)NCCN(C)C)c4)n3)ccc2[nH]1 | 1.86 µM (active) |  |
| O=C(/C=C/c1ccccc1)NCCO |  | 66.4 |
| NC(N)=NN=C(/C=C/c1ccc([N+](=O)[O-])o1)/C=C/c1ccc([N+](=O)[O-])o1 | 5.31 µM (active) |  |
| COCCNCc1ccc(-c2cc3nccc(Oc4ccc(NC(=S)NC(=O)Cc5ccc(F)cc5)cc4F)c3s2)nc1 | 0.0259 µM (active) |  |
| COc1ccc(/C=N/NC(=O)c2ccncc2)cc1OC |  | 96.5 |
| Cc1cc(Oc2ccc3nc(COc4ccc(CC5SC(=O)NC5=O)cc4)n(C)c3c2)cc(C)c1N (stereo not given) | 16.6 µM (active) |  |
| O=C(O)c1ccccc1Nc1cccc(C(F)(F)F)c1 |  | 80.3 |
| CCCCCCCCCCCCCCNCCO | 16.8 µM (active) |  |
| CCOC(=O)[C@H](CCc1ccccc1)N[C@@H](C)C(=O)N1Cc2ccccc2C[C@H]1C(=O)O | 5.96 µM (active) |  |
| COc1cc2c(NC3CCN(C)CC3)nc(N3CCCN(C)CC3)nc2cc1OCCCN(C)C | 18.6 µM (active) |  |
| Cc1nc([C@](C)(O)CO)sc1-c1cnc(N)c(O[C@H](C)c2cc(F)ccc2-n2nccn2)c1 | 8.33 µM (active) |  |
| CC[C@H](NC(=O)[C@H](C)NC)C(=O)N1C[C@@H](O)C[C@H]1Cc1c(-c2[nH]c3cc(F)ccc3c2C[C@@H]2C[C@H](O)CN2C(=O)[C@H](CC)NC(=O)[C@H](C)NC)[nH]c2cc(F)ccc12 | 0.0074 µM (active) |  |
| CN(C)CCOC1=Cc2ccccc2Sc2ccc(Cl)cc21 | 15 µM (active) |  |
| COc1cc2c(cc1OC)-c1cc(=Nc3c(C)cc(C)cc3C)n(C)c(=O)n1CC2 | 10.6 µM (active) |  |
| O=C(/C=C\n1cnc(-c2cc(C(F)(F)F)cc(C(F)(F)F)c2)n1)NNc1ccccn1 | 2.63 µM (active) |  |
| Cc1cc(C(=O)Nc2cc(Oc3ccc4nc(NC(=O)C5CC5)cn4n3)ccc2C)n(C)n1 | 14.8 µM (active) |  |
| CC(C)(CNC(=O)c1cccc(-c2noc(C(F)(F)F)n2)c1)c1coc(-c2ccccc2)n1 | 14.8 µM (active) |  |
| CN1CCN(c2ccc(Nc3ncc4cc(C#N)c(=O)n(C5CCCC5)c4n3)cc2)CC1 | 0.235 µM (active) |  |
